CYP2C19 act = human CYP2C19 activators, primary screen, biochemical, luminescence. Cytochrome P450 2C19 (Homo sapiens), P33261. recombinant CYP2C19, luciferin-H EGE luminescence; stronger effect = higher value; 0 = fully inhibited enzyme, 1 = untreated enzyme. activation factor at 5 µM. 96,000 tested, under 10 active. AID 1025, 2008;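 active = activation factor of at least 2 at 5 µM in the primary screen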;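 note: 0 = wells with 2.5 mM tranylcypromine and 1 = vehicle-only wells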
Target sequence (P33261 whole entry, looked up): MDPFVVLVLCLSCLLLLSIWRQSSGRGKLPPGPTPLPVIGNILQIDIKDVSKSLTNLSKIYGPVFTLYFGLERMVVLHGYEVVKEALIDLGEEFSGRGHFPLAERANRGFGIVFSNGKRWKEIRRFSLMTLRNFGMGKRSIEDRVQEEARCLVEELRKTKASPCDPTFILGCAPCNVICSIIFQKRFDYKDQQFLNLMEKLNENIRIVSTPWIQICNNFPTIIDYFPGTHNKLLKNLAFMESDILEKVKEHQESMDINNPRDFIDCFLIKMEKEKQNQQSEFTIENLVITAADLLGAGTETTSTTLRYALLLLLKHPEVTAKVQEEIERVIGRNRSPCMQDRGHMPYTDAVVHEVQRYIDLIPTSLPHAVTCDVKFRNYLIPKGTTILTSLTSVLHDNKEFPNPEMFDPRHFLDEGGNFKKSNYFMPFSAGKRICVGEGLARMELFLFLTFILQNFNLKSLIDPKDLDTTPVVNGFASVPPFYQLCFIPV
Plk1 PBD FP = Plk1 polo box domain binding inhibitors, primary screen, biochemical, fluorescence polarization. Serine/threonine-protein kinase PLK1 (Homo sapiens), P53350. Plk1 PBD phosphopeptide binding. inhibition, %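 (tested at about 20 µM)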. 0.13% of 97,000 active; in the data active = inhibition above about 34%, passing the limit was not always enough
CYP2C9 activ = human CYP2C9 activators, primary screen, biochemical, luminescence; Cytochrome P450 2C9 (Homo sapiens), P11712; recombinant CYP2C9, luciferin-H conversion; stronger effect = higher value; factor 1 = untreated enzyme, 0 = blocked; activation factor at 5 µM; 1.4% of 96,000 active; AID 1024, 2008;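 active = activation factor of 2 or more for CYP2C9 at a 5 µM dose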;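 note: 0 = sulfaphenazole-blocked wells and 1 = vehicle-only wells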
CYP2C9 inhib = blockers of cytochrome P450 2C9 activity – biochemical, luminescence, ADME assay, primary screen; P11712; inhibition, % at 5 µM; AID 777, 2007; 20% of 96,000 active; CYP2C9 Supersomes, luciferin-H conversion;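 active = blocking of liver enzyme CYP2C9 beyond about 50% at 5 µM, limit read from the data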
CYP2C19 inhib = blockers of cytochrome P450 2C19 activity – biochemical, luminescence, ADME assay, primary screen; P33261; CYP2C19 Supersomes, luciferin-H EGE luminescence, 30 min; inhibition, % at 5 µM; 21% of 96,000 active; AID 778, 2007;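 active = CYP2C19 inhibition above a set limit at 5 µM in the primary screen, cut at about 50% in these data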;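 note: plate controls were negative control wells for no effect and 2.5 mM tranylcypromine positive control for full effect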
PLK1 kinase inh = human PLK1 kinase inhibitors, primary screen, biochemical, TR-FRET | Serine/threonine-protein kinase PLK1 (Homo sapiens), P53350 | recombinant PLK1 kinase, TR-FRET peptide phosphorylation | inhibition, % at 10 µM | 0.53% of 97,000 active | AID 619, 2007;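 active = inhibition of 50% or more in the single-concentration screen; inactive = inhibition below 50%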;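 note: 0% = DMSO max control and 100% = H-89 dihydrochloride min control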
Active calls of the source: *; / = not tested or not shown. Rows were chosen to be rich in hits. Some 28% of all compounds tested hit in one or more screens of this group.

SMILES	CYP2C19 act	Plk1 PBD FP	CYP2C9 activ	CYP2C9 inhib	CYP2C19 inhib	PLK1 kinase inh
COc1ccc(OC)c(NC(=S)NCCC(c2ccccc2)c2ccccc2)c1	/	-18	/	/	/	-4
Cn1c(=O)[nH]c(=O)c2c1nc(N1CCCC1)n2CCSc1nc2ccccc2[nH]1	1.1	-13	0.9	9	-6	-5
Cc1sc(-c2ccncc2)nc1OC(=O)c1cc(Cl)cc(Cl)c1	0.5	-41	0.3	68*	53*	-8
CCCNC(=O)CSc1nc(-c2cccs2)cc(C(F)(F)F)n1	0.3	-17	0.2	77*	68*	0
CCCSc1oc(-c2ccco2)nc1S(=O)(=O)c1ccccc1	0.1	-23	1.2	-24	90*	3
COc1cc(COc2ccc3c(C)c(Cc4ccccc4)c(=O)oc3c2)cc(OC)c1OC	0.6	-11	0.4	57*	36	-13
COc1ccc(F)cc1S(=O)(=O)Nc1ccc2c(c1)OCCO2	0.7	/	0.9	7	34	/
CC(C)(C)n1nnnc1C(c1ccccc1F)N(Cc1ccco1)CC1CCCO1 (stereo not given)	0.7	-8	0.3	71*	30	-7
COc1ccc(OC)c(/C=N/NC(=O)CCCC(=O)Nc2cccc(Br)c2)c1	0.7	-1	0.2	75*	35	-8
Cc1cc(C(=O)N2CCN(C(c3ccccc3)c3ccccc3)CC2)no1	0.6	-1	0.7	35	42	-11
CCOC(=O)c1ccc(NS(=O)(=O)c2ccc3c(c2)CCCN3C(C)=O)cc1	0.9	2	0.3	72*	11	-5
CCC(C)c1ccc(-c2cc(C(=O)OCC(=O)Nc3cc(C)on3)c3ccccc3n2)cc1 (stereo not given)	0.5	-15	0.7	30	51*	1
COC(=O)C1=C(C)N(c2ccc(F)c(Cl)c2)C(=O)C1	0.6	5	0.5	52*	41	-4
Cc1ccccc1-c1nnc(-c2ccc(Cl)cc2)o1	0.9	-10	0.9	9	15	-34
COCC(C)NCc1cccc(C)c1 (stereo not given)	0.9	7	1.1	-10	15	-11
COc1ccc(NC(=O)C(=O)NCc2ccncc2)c(OC)c1	0.4	-19	0.3	70*	57*	-2
COc1ccc(C)cc1NC(=O)COC(=O)C1CC1	1.1	-25	1.3	-31	-14	-18
COc1cc(C(=O)NC2CC3CCCC(C2)N3CC(=O)Nc2ccccc2)cc(OC)c1OC (stereo not given)	0.2	-26	0	97*	81*	-2
CCN(CC)c1ccc(-n2c(C)cc(C=O)c2C)cc1	0.2	-16	0.7	31	83*	7
CC1=N/C(=C\c2ccc([N+](=O)[O-])cc2)C(=O)N1c1cc(Cl)ccc1C	1	7	1.1	-9	1	-6
N#Cc1ccc(C(=O)Nc2ccc(N3CCN(C(=O)c4ccco4)CC3)cc2)c(F)c1	0.9	2	0.8	20	12	-11
COc1ccc(CN(C)C2CCCCC2)cc1	0.4	-20	1.3	-29	64*	-1
CCN1CCN(S(=O)(=O)c2cc(OC)c(Cl)cc2OC)CC1	0.6	-13	1.1	-10	39	-17
C=C(C)CSCc1nc2ccccc2[nH]1	0.1	10	0.7	28	90*	-8
CCOC(=O)c1oc2ccc(CNC(C)(C)C)c(Cl)c2c1C	/	-12	/	/	/	-12
SMILES	CYP2C19 act	Plk1 PBD FP	CYP2C9 activ	CYP2C9 inhib	CYP2C19 inhib	PLK1 kinase inh
C=CCC(=O)OCC(=O)Nc1ccc(Oc2ccccc2)cc1	0.9	-33	1.1	-6	6	-7
CCCn1c(O)c2ccc(C(=O)N=NC(=O)c3cccnc3)cc2c1O	1.2	-33	1.2	-18	-23	-12
COc1ccc(S(=O)(=O)N(C)CC(=O)Nc2c(F)cccc2F)cc1	0.2	-13	1.8	-84	80*	4
CCc1cc2c(C)cc(=O)oc2cc1OC(=O)C1CCCN1C(=O)OC(C)(C)C (stereo not given)	0.7	1	0.6	39	30	-20
CC(C)(C)C(=O)Nc1ccccc1C(=O)Nc1cccnc1	1	/	0.8	17	-2	/
COc1ccc(NC(=O)C2CCCN2C(=O)OCc2ccccc2)c(OC)c1 (stereo not given)	0.7	/	1	3	26	/
CCc1nccn1S(=O)(=O)c1cc(C)c(OC)cc1C	0.8	-19	0.9	10	22	-7
COC(=O)CNC(=O)C(C)NC(=O)CNC(=O)OCc1ccccc1 (stereo not given)	/	1	1.1	-5	/	-7
COc1cc(NC(=O)c2ccc(Br)o2)ccc1NC(=O)c1ccccc1Cl	0	-11	0.2	77*	98*	-8
COc1cc(-c2nc(S(=O)(=O)c3ccccc3)c(N3CCOCC3)o2)cc(OC)c1OC	0.5	9	0.1	89*	55*	-10
COc1ccc(NC(=O)CC2Oc3ccc(C)cc3NC2=O)cc1 (stereo not given)	1	-15	0.9	5	-2	0
CCOc1c2ccc(C(=O)NCc3ccc4c(c3)OCO4)cc2nn1CC	0.8	-10	0.8	24	20	-13
COc1ccc(N2C(=O)CC(N3CCC(O)(c4ccc(Br)cc4)CC3)C2=O)cc1 (stereo not given)	1	8	1	5	-1	-7
CCOC(=O)c1c(C)[nH]c(C(=O)O)c1C	0.9	/	0.7	26	11	/
CCCc1nc(SCC(=O)N2CCCc3ccccc32)c2c(=O)n(C)c(=O)n(C)c2n1	0.8	-11	0.1	94*	17	-2
Cc1ccc(S(=O)(=O)Cc2ccc(C(=O)N3CCCC3)o2)cc1	0.4	-21	0.8	19	58*	-12
COc1ccc(-c2csc(C3=C(O)CN(Cc4ccc(S(N)(=O)=O)cc4)C3=N)n2)cc1OC	0.7	-9	1	5	26	-2
CCOc1ccccc1OCC(=O)NCc1ccco1	0.3	-12	1.1	-7	65*	-19
CCCCN(CC)Cc1ccc(CNC(=O)Nc2ccc(OC)cc2OC)o1	1	-26	1	2	0	-12
CCc1c(C)nc(N)n2c(SCC(=O)N3CCN(c4ccccc4F)CC3)nnc12	1	/	1	4	-4	/
Cc1ccc(S(=O)(=O)Nc2ccc3oc(=O)sc3c2)c(C)c1	0.3	-20	0.4	64*	67*	-6
O=S(=O)(N/N=C/c1ccc2c(c1)OCCO2)c1ccc(Cl)cc1	0.7	-3	0.3	71*	32	-8
Cn1c(Oc2ccccc2NCc2cccc(Br)c2)cc(=O)n(C)c1=O	0.6	-12	0.6	41	45	-10
CC(=O)c1sc(Nc2nc(C)cc(C)n2)nc1C	0.9	-6	0.3	73*	15	-7
